Molecules are shown by their SMILES. Records with an inconclusive call do not appear. A number with no mark means an inactive call. Active and inactive are the calls of the source. The call rests on the fitted dose curve; in most records, active means well fitted inhibition curve with a large enough effect in the signal ratio in the repeat runs (not every such curve was filed as active); inconclusive means weak or mixed curves, or effect the other way; inactive means no such curve, though single readings can be large or run the other way; the % refers to the signal ratio.
On the % scale 0 is the no-effect control and ±100 the full control effect.

Vitamin D3 receptor (Homo sapiens), sequence (P11473 whole entry, looked up): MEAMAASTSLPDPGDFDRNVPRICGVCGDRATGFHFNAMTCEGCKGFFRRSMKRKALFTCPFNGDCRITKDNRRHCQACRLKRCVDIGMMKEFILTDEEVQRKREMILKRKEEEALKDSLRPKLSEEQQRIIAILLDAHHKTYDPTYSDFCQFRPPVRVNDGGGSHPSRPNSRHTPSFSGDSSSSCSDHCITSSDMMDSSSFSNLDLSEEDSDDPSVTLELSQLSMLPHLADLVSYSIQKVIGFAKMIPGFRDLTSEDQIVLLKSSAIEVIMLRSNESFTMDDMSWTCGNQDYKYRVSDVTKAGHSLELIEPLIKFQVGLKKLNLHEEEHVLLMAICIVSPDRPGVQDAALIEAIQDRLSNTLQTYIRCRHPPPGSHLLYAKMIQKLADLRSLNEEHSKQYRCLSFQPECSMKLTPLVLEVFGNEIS

The assay has as its target Vitamin D3 receptor (Homo sapiens) (UniProt P11473). In words: qHTS assay to identify small molecule antagonists of the vitamin D receptor (VDR) signaling pathway (AID 743223). The settings on record: VDR-UAS-bla HEK293T, beta-lactamase FRET ratio, 16 h; series mostly up to 61 µM; activity change, negative = inhibition: at the top concentration. The text has this: U.S. Tox21 Program National Center for Advancing Translational Sciences [NCATS] NIH Chemical Genomics Center [NCGC] U.S. Environmental Protection Agency [EPA] National Institutes of Environmental Health Sciences [NIEHS] National Toxicology Program [NTP] U.S. Food and Drug Administration [FDA] Tox21 Assay Overview: The vitamin D receptor (VDR), a member of nuclear hormone receptor superfamily, plays a critical role in calcium homeostasis and bone metabolism. It is also involved in cell differentiation and growth, and thrombogenicity.
Tox21 Assay Protocol Summary: VDR-bla cells were dispensed at 2,000 cells/5 uL of assay medium per well into black wall/clear-bottom 1536-well plates using a Multidrop Combi (Thermo Fisher Scientific, Waltham, MA) dispenser. After the assay plates were incubated at a 37C and 5% CO2 for 4 h, 23 nL of compounds dissolved in DMSO, positive controls or DMSO only was transferred to the assay plate by a Pintool station (Kalypsys, San Diego, CA), followed by addition of 1 uL of 1alpha, 25-Dihydroxy Vitamin D3 (3 nM, final concentration in the wells) using a Bioraptr Flying Reagent Dispenser (FRD) workstation (Beckman Coulter, Indianapolis, IN). The plates were incubated at 37C and 5% CO2 for 16 h, and then 1 uL of LiveBLAzerTM B/G FRET substrate was added using a Bioraptr FRD. The plates were incubated at room temperature for 2 h and fluorescence intensity was measured by an Envision plate reader (PerkinElmer, Shelton, CT).
(qHTS replaces the single test concentration by a dilution series.)
Take `Cc1cccc(C(=O)O)c1`: the result was inactive.

As for `c1ccc2sc(SSN3CCOCC3)nc2c1`, the result was inactive.

Consider `CN(C)CCC=C1c2ccccc2CCc2ccccc21`, for which the “activity change, negative = inhibition” value is -0.589%.

With `COC(=O)c1ccccc1`, the “activity change, negative = inhibition” value is -7.53%.

Turning to `c1ccc(Nc2ccccc2)cc1`, the “activity change, negative = inhibition” value was 1.34%.

Consider `CCCCC(CC)COC(=O)c1ccc(N(C)C)cc1` (stereo not given), for which the “activity change, negative = inhibition” value is 1.6%.

With `Cc1cccc(N(C)C(=S)Oc2ccc3ccccc3c2)c1`, the outcome was inactive.

As for `CC(=O)O[C@]1(C(C)=O)CC[C@H]2[C@@H]3C=C(Cl)C4=CC(=O)[C@@H]5C[C@@H]5[C@]4(C)[C@H]3CC[C@@]21C`, the “activity change, negative = inhibition” value is -10.5%.

Regarding `c1cc(-c2ccncc2)ccn1`, the “activity change, negative = inhibition” value was -4.55% [at 78.8 µM].

Take `O=C1c2cccc(O)c2C(=O)c2c(O)cccc21`: the outcome was inactive.

On to `O=CCCCC=O`, for which the outcome was inactive.

With `CC(=O)c1ccccn1`, the result was inactive.

On to `CC(=O)CC/C=C(\C)CCC=C(C)C`, for which the “activity change, negative = inhibition” value is 3.87%.

In the case of `CC1=CCC(C(C)(C)O)CC1` (stereo not given), the result was inactive.

As to `C=C(C)C(=O)OCCOC(=O)C(=C)C`, the result was inactive.

On to `CCCCOCCOCCO`, for which the “activity change, negative = inhibition” value is 9.54% [at 78.8 µM].

On to `CC(C)OC(=O)C(C)(C)Oc1ccc(C(=O)c2ccc(Cl)cc2)cc1`, for which the outcome was inactive.

On to `c1ccc2c(c1)c1cccc3ccc4cccc2c4c31`, for which the result was inactive.

Turning to `O=C(OCc1ccccc1)c1ccccc1O`, the “activity change, negative = inhibition” value is 15.6%.

Regarding `CC(C)Oc1ccc2c(=O)c(-c3ccccc3)coc2c1`, the outcome was inactive.

`O=C(/C=C/C=C/c1ccc2c(c1)OCO2)N1CCCCC1`: the result was inactive.

With `c1ccc2c(c1)Oc1ccccc1S2`, the outcome was inactive.

As for `Cc1c(C(N)=O)cc([N+](=O)[O-])cc1[N+](=O)[O-]`, the outcome was inactive.

Take `O=Cc1ccccc1O`: the outcome was inactive.

As for `CN(C)c1nc(N(C)C)nc(N(C)C)n1`, the result was inactive.

Regarding `C[Si](C)(C)O[Si](C)(C)C`, the “activity change, negative = inhibition” value is -3.04%.

For `CCCCC(CC)COCC1CO1` (stereo not given), the “activity change, negative = inhibition” value was -15.3%.

As for `CN(C)CCN(Cc1cccs1)c1ccccn1`, the result was inactive.

With `Cc1ccc(C)c(O)c1C`, the result was inactive.

As to `NC=O`, the result was inactive.

`CC(C)OC=O`: the result was inactive.

On to `Nc1ccc(S(=O)(=O)Nc2cnc3ccccc3n2)cc1`, for which the “activity change, negative = inhibition” value was 3.32%.

Consider `NNc1ccc(C(=O)O)cc1`, for which the result was inactive.

Turning to `O=CCc1ccccc1`, the outcome was inactive.

For `CC(CCC(=O)O)(c1ccc(O)cc1)c1ccc(O)cc1`, the “activity change, negative = inhibition” value was 2.48%.

`CCCCNS(=O)(=O)c1ccccc1`: the outcome was inactive.

Take `CCCCC(CC)COP(=O)(OCC(CC)CCCC)OCC(CC)CCCC` (stereo not given): the result was inactive.

With `c1ccc2cc(Nc3ccc(Nc4ccc5ccccc5c4)cc3)ccc2c1`, the “activity change, negative = inhibition” value was 4.12% [at 78.8 µM].

On to `O=C(COc1ccc(Cl)cc1)N1CCN(Cc2ccc3c(c2)OCO3)CC1`, for which the result was inactive.

Take `CCCCc1oc2ccccc2c1C(=O)c1cc(I)c(OCCN(CC)CC)c(I)c1`: the “activity change, negative = inhibition” value was -26%.

Source of the values: PubChem BioAssay (Tox21).
